Experimental data: PubChem BioAssay (EPA / NIEHS)
Records with an inconclusive call do not appear. Activity calls are given as the source filed them. Rule for the calls: active = hit-call score of the fitted dose curve at least 0.9, where 1 is the maximum; inconclusive = response in the unintended direction; inactive = score below 0.9.

These molecules were tested against sheep Cyclooxygenase-1 (Cox1), PTGS1 (gene 443551) (UniProt P05979) (assay: NVS_ENZ_oCOX1: NovaScreen (NVS) Enzymatic Assay for sheep Cyclooxygenase-1 (Cox1) (AID 2283239);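 note: actives reduce cyclooxygenase activity so potencies are for inhibitors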).
Chain of sheep Cyclooxygenase-1 (Cox1), PTGS1 (gene 443551) (P05979 whole entry, looked up): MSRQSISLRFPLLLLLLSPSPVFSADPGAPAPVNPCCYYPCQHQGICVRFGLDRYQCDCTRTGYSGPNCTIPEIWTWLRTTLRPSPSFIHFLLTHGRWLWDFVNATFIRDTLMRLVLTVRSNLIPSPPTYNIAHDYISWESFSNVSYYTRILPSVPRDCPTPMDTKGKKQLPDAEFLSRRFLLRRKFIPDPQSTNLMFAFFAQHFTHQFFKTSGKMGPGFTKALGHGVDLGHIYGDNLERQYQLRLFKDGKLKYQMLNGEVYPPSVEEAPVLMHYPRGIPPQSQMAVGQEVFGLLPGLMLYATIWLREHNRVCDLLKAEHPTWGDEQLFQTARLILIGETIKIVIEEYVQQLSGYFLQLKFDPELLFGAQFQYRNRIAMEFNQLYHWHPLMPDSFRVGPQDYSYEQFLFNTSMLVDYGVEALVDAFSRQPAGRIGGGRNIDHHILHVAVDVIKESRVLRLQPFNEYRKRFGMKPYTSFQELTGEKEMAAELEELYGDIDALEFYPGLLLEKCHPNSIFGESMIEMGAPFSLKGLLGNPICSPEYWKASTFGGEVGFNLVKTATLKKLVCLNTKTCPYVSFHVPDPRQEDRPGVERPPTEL
Summary of the method: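 Colorimetric enzyme readout using sheep seminal-vesicle cyclooxygenase-1, measured 0.66 h post-dosing. Single-concentration duplicates at 25 uM first, then concentration series for actives, with DMSO as baseline and plate controls.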
`CC(C)(CO)[N+](=O)[O-]` was tested, and the outcome was “inactive”.
In the case of `CCn1c2ccccc2c2cc(N)ccc21`, the AC50 is reported as 3.25 µM (active).
`O=C(O)CN(CCN(CC(=O)O)CC(=O)O)CCN(CC(=O)O)CC(=O)O` was tested, and the outcome was “inactive”.
`O=c1[nH]nnc2ccccc12` was tested, and the AC50 was 0.401 µM (active).
With `O=C1OC2(c3cc(Br)c(O)c(Br)c3Oc3c2cc(Br)c(O)c3Br)c2c(Cl)c(Cl)c(Cl)c(Cl)c21` the AC50 was 8.68 µM (active).
For `CCCCCCCCC`, the outcome was “inactive”.
`CC(=O)OCc1ccc2c(c1)OCO2` was tested, and the outcome was “inactive”.
In the case of `CCCCCC(CO)CCC` (centres undefined), the AC50 is reported as 0.00229 µM (active).
For `COC(=O)c1ccc(C)cc1`, the outcome was “inactive”.
`CC(C)=CCO` was tested, and the outcome was “inactive”.
For `CC1CCC(C(C)CS)CC1S` (centres undefined), the AC50 was 25 µM (active).
For `CC(C)[C@@H]1CC[C@@H](C)CC1=O`, the outcome was “inactive”.

Each molecule was assayed against guinea pig Leukotriene D4 Receptor (LTD4), CYSLTR1 (gene 100135514) (UniProt Q2NNR5) (assay: NVS_GPCR_gLTD4: NovaScreen (NVS) G Protein-Coupled Receptor Assay for guinea pig Leukotriene D4 Receptor (LTD4) (AID 2283248)).
Chain of guinea pig Leukotriene D4 Receptor (LTD4), CYSLTR1 (gene 100135514) (Q2NNR5 whole entry, looked up): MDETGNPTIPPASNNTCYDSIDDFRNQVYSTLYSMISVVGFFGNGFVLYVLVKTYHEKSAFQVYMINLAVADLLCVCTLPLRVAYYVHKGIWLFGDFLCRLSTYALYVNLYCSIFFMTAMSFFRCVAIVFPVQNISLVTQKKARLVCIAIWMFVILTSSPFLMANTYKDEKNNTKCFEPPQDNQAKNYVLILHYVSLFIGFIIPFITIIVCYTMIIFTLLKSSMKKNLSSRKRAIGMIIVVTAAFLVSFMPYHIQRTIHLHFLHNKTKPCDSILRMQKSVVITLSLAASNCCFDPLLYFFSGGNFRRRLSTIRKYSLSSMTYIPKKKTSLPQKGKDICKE
Summary of the method: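 Radioligand displacement on guinea pig lung membranes, 1 h incubation, filtration and scintillation counting; DMSO as negative control. Duplicate 25 uM primary screen, then singleton concentration-response up to 50 uM.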
`CCCOCC(C)O` (centres undefined) was tested, and the AC50 was 7.91 µM (active).
With `Clc1ccc(Cl)c(Cl)c1Cl` the outcome was “inactive”.
For `CC(=O)/C=C/C1=C(C)CCCC1(C)C`, the outcome was “inactive”.
`Cc1ccc(O)c(C(C)(C)C)c1` was tested, and the outcome was “inactive”.

Each molecule was assayed against guinea pig Opioid, Kappa 1 Receptor (OpiateK), OPRK1 (gene 100135587) (UniProt P41144) (assay: NVS_GPCR_gOpiateK: NovaScreen (NVS) G Protein-Coupled Receptor Assay for guinea pig Opioid, Kappa 1 Receptor (OpiateK) (AID 2283252);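 note: radioligand displacement from kappa opioid receptor in guinea pig cerebellar membranes; active means reduced radioligand binding relative to DMSO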).
Chain of guinea pig Opioid, Kappa 1 Receptor (OpiateK), OPRK1 (gene 100135587) (P41144 whole entry, looked up): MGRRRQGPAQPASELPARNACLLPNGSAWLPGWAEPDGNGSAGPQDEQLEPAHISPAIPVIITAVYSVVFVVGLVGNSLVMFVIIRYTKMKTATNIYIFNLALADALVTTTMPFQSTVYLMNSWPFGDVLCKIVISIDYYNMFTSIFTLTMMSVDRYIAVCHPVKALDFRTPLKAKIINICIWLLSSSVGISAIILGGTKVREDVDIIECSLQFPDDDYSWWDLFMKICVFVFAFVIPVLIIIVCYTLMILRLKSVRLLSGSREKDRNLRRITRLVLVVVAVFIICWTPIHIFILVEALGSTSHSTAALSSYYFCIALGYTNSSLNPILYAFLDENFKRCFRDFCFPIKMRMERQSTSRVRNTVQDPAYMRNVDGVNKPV
Protocol: NVS_GPCR_gOpiateK is a biochemical, single-readout assay that uses extracted gene-proteins from Guinea pig cerebellar membranes in a tissue-based cell-free assay. Measurements were taken 2 hours after chemical dosing in a 48-well plate.NVS_GPCR_gOpiateK is one of one assay component(s) measured or calculated from the NVS_GPCR_gOpiateK assay. It is designed to make measurements of radioligand binding, a form of binding reporter, as detected with scintillation counting signals by Filter-based radiodetection technology.Data from the assay component NVS_GPCR_gOpiateK was analyzed into 1 assay endpoint. This assay endpoint, NVS_GPCR_gOpiateK, was analyzed in the positive analysis fitting direction relative to DMSO as the negative control and baseline of activity. Using a type of binding reporter, loss-of-signal activity can be used to understand changes in the binding as they relate to the gene Oprk1. Furthermore, this assay endpoint can be referred to as a primary readout, because the performed assay has only produced 1 assay endpoint. To generalize the intended target to other relatable targets, this assay endpoint is annotated to the gpcr intended target family, where the subfamily is rhodopsin-like receptor.
Binding assays used specific radioligands (tritiated, iodinated) with non-radioactive competitive displacement ligands in agonist or antagonist protocols (as indicated) and various reference compounds and inhibitors to titrate specific binding to receptors and transporters. Most enzyme assays (CYPs, kinases, phosphatases, proteases, HDACs) used recombinant protein and specific substrates (fluorescence mostly, some colorimetric and radioactive) and inhibitors, followed by a biochemical separation of substrate and product. All assays for the biochemical HTS were initially run in duplicate at a single concentration (10 uM for CYP450 assays and 25 uM for all others). […] Each assay was run with positive and negative controls, and concurrent controls on every plate. […]
For `CC1COc2ccccc2N1C(=O)C(Cl)Cl` (centres undefined), the outcome was “inactive”.
With `O=C=NC1CCC(CC2CCC(N=C=O)CC2)CC1` (centres undefined) the AC50 was 29.3 µM (active).
With `O=P(c1ccccc1)(c1ccccc1)c1ccccc1` the AC50 was 11.4 µM (active).

These molecules were tested against human Adenosine A2a Receptor (AdoRA2a), ADORA2A (gene 135) (UniProt P29274) (assay: NVS_GPCR_hAdoRA2a: NovaScreen (NVS) G Protein-Coupled Receptor Assay for human Adenosine A2a Receptor (AdoRA2a) (AID 2283256)).
Chain of human Adenosine A2a Receptor (AdoRA2a), ADORA2A (gene 135) (P29274 whole entry, looked up): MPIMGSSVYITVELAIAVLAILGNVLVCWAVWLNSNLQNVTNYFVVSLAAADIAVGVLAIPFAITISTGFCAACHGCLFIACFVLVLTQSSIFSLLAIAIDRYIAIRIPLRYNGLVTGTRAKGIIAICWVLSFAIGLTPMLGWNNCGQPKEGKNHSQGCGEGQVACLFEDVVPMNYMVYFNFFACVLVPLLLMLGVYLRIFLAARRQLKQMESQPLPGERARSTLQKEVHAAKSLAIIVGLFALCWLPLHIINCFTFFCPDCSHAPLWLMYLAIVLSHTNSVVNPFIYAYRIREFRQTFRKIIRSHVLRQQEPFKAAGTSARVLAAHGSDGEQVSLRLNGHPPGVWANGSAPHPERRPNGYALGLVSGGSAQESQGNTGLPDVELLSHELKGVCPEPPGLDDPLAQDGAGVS
Summary of the method: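 Cell-free radioligand binding on membranes from HEK293 expressing the receptor; competitive displacement read 1.5 h after dosing by filter-based scintillation counting. Primary screen in duplicate at 25 uM; actives followed in concentration series, with DMSO as baseline.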
In the case of `O=C(O)C[C@H](O)C[C@H](O)/C=C/c1c(C2CC2)nc2ccccc2c1-c1ccc(F)cc1`, the outcome is reported as “inactive”.
In the case of `Nc1cc([N+](=O)[O-])ccc1Cl`, the outcome is reported as “inactive”.
With `NC(=O)c1ccccc1Cl` the outcome was “inactive”.

What follows are molecules tested against D(1A) dopamine receptor (Homo sapiens) (UniProt P21728) (assay: NVS_GPCR_hDRD1: NovaScreen (NVS) G Protein-Coupled Receptor Assay for human Dopamine Receptor D1 (DRD1) (AID 2283269)).
Chain of D(1A) dopamine receptor (Homo sapiens) (P21728 whole entry, looked up): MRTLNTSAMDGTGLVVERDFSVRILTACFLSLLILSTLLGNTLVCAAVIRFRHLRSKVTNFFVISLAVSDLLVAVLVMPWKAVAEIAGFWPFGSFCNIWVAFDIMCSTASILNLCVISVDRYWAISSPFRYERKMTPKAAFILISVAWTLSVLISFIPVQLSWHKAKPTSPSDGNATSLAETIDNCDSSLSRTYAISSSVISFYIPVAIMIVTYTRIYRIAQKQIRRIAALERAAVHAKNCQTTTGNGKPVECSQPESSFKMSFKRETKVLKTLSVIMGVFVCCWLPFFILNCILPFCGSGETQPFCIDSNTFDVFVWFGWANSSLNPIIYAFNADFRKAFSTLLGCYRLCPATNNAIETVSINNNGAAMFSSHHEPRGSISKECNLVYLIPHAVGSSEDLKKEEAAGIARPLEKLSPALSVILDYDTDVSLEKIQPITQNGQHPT
Summary of the method: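 Cell-free competition with radioligand, filter-trapped and scintillation-counted 1 h post-dose, using HEK293-derived human D1 preparation. Duplicate single-point testing at 25 uM first, then concentration series for actives; DMSO served as baseline, loss-of-signal scored.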
For `CC(C)c1ccc(C(C)C)cc1`, the outcome was “inactive”.
`CCCCNC(=O)NS(=O)(=O)c1ccc(C)cc1` was tested, and the outcome was “inactive”.
With `c1ccc2sc(SN(C3CCCCC3)C3CCCCC3)nc2c1` the outcome was “inactive”.
In the case of `CCn1c2ccccc2c2cc(N)ccc21`, the AC50 is reported as 38.5 µM (active).
With `O=C1OC2(c3cc(Br)c(O)c(Br)c3Oc3c2cc(Br)c(O)c3Br)c2c(Cl)c(Cl)c(Cl)c(Cl)c21` the AC50 was 0.423 µM (active).
With `Cc1ccc2n[nH]nc2c1` the outcome was “inactive”.

Each molecule was assayed against Muscarinic acetylcholine receptor M2 (Homo sapiens) (UniProt P08172) (assay: NVS_GPCR_hM2: NovaScreen (NVS) G Protein-Coupled Receptor Assay for human Muscarinic, M2 Receptor (AID 2283273)).
Chain of Muscarinic acetylcholine receptor M2 (Homo sapiens) (P08172 whole entry, looked up): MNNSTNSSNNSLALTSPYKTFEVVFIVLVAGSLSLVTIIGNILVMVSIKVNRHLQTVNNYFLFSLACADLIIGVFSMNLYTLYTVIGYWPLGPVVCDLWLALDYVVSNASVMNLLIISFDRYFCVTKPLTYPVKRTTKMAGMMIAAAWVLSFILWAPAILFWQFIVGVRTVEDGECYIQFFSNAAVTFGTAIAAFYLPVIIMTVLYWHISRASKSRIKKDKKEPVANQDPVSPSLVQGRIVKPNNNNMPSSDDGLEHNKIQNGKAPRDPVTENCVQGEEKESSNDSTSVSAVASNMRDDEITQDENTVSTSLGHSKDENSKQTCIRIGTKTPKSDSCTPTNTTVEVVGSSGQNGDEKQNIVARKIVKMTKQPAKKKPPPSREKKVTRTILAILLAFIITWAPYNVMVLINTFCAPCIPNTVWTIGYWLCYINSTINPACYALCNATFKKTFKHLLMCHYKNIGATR
Summary of the method: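 Cell-free radioligand binding using membranes from CHO cells expressing the receptor; filter-based scintillation counting after 1 hour of compound exposure. Loss of specific binding relative to DMSO baseline; primary screen at 25 uM in duplicate, actives then run in concentration series.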
In the case of `CC(C)(CO)[N+](=O)[O-]`, the outcome is reported as “inactive”.
In the case of `Nc1cc(N)cc(C(=O)O)c1`, the AC50 is reported as 38.1 µM (active).
In the case of `CN(CCOc1ccc(CC2SC(=O)NC2=O)cc1)c1ccccn1` (centres undefined), the AC50 is reported as 13.2 µM (active).
In the case of `O=C=NC1CCC(CC2CCC(N=C=O)CC2)CC1` (centres undefined), the AC50 is reported as 9.37 µM (active).
For `COC(=O)OC`, the outcome was “inactive”.
In the case of `CNC[C@H](O)c1cccc(O)c1`, the AC50 is reported as 29.7 µM (active).
